Screen size: about 5,500 compounds; about 2,000 (36%) were called active. Inconclusive results (about 18%) are left out. Cut-off read from the data, not from the text of the source: active = normalized growth mostly below about 0.91 (no sharp cut-off); inconclusive = no clear call, values can overlap the other calls; inactive = mostly above about 0.92. The list shows a part of the results.
Assay: chemical genetic growth profiling, strain panel (AID 1159580);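 note: tested at 20 µM; growth read once vehicle control cultures reached saturation at 30 °C; 1 = growth at the plate median or of vehicle wells; lower values mean less growth of the strain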
Details: S. cerevisiae deletion strains, growth OD

Measured: normalized growth

CCCc1cc(OC)c2c(c1)OCO2
inactive: locus YAL021C, strain ccr4, stronger effect = lower value 1.04 | locus YAL026C, strain drs2, stronger effect = lower value 0.988 | locus YAL030W, strain snc1, stronger effect = lower value 0.999 | locus YBL061C, strain skt5, stronger effect = lower value 0.993 | locus YBR009C, strain hhf1, stronger effect = lower value 0.988 | locus YBR023C, strain chs3, stronger effect = lower value 0.991 | locus YBR171W, strain sec66, stronger effect = lower value 0.973 | locus YBR231C, strain swc5, stronger effect = lower value 1.01 | locus YBR279W, strain paf1, stronger effect = lower value 1 | locus YCL011C, strain gbp2, stronger effect = lower value 0.999 | locus YCL016C, strain dcc1, stronger effect = lower value 0.98 | locus YCL069W, strain vba3, stronger effect = lower value 0.996 | locus YCR088W, strain abp1, stronger effect = lower value 0.985 | locus YDL005C, strain med2, stronger effect = lower value 0.975 | locus YDL040C, strain nat1, stronger effect = lower value 0.978 | locus YDR001C, strain nth1, stronger effect = lower value 0.987 | locus YDR069C, strain doa4, stronger effect = lower value 0.994 | locus YDR137W, strain rgp1, stronger effect = lower value 0.94 | locus YDR159W, strain sac3, stronger effect = lower value 0.943 | locus YDR195W, strain ref2 0.974 | locus YDR297W, strain sur2, stronger effect = lower value 0.995 | locus YDR334W, strain swr1, stronger effect = lower value 1.01 | locus YDR335W, strain msn5, stronger effect = lower value 0.988 | locus YDR392W, strain spt3, stronger effect = lower value 0.952 | locus YEL003W, strain gim4, stronger effect = lower value 0.994 | locus YEL037C, strain rad23, stronger effect = lower value 0.998 | locus YEL061C, strain CIN8 (second series), stronger effect = lower value 0.979 | locus YER015W, strain faa2, stronger effect = lower value 0.989 | locus YER016W, strain bim1, stronger effect = lower value 0.977 | locus YER111C, strain swi4, stronger effect = lower value 0.976 | locus YER155C, strain BEM2 (second series), stronger effect = lower value 0.928 | locus YFR010W, strain ubp6, stronger effect = lower value 0.999 | locus YGL167C, strain pmr1, stronger effect = lower value 0.983 | locus YGL173C, strain kem1, stronger effect = lower value 0.987 | locus YGL227W, strain vid30, stronger effect = lower value 0.974 | locus YGL240W, strain doc1, stronger effect = lower value 1 | locus YGL253W, strain hxk2, stronger effect = lower value 0.995 | locus YHR013C, strain ard1, stronger effect = lower value 1.11 | locus YHR027C, strain rpn1, stronger effect = lower value 0.982 | locus YHR030C, strain SLT2, stronger effect = lower value 0.944 | locus YHR079C, strain IRE1, stronger effect = lower value 0.946 | locus YHR142W, strain chs7, stronger effect = lower value 0.974 | locus YJL092W, strain hpr5, stronger effect = lower value 0.985 | locus YJL095W, strain BCK1 (second series), stronger effect = lower value 1 | locus YJL095W, strain BCK1, stronger effect = lower value 1.02 | locus YJL115W, strain asf1, stronger effect = lower value 0.98 | locus YJL129C, strain trk1, stronger effect = lower value 0.992 | locus YJL154C, strain vps35, stronger effect = lower value 0.994 | locus YJL164C, strain tpk1, stronger effect = lower value 1 | locus YJL166W, strain qcr8, stronger effect = lower value 0.985 | locus YJL187C, strain SWE1, stronger effect = lower value 1 | locus YJR066W, strain TOR1, stronger effect = lower value 0.937 | locus YKL160W, strain elf1, stronger effect = lower value 0.983 | locus YKR026C, strain gcn3, stronger effect = lower value 0.971 | locus YKR091W, strain srl3, stronger effect = lower value 0.984 | locus YLL001W, strain dnm1, stronger effect = lower value 0.999 | locus YLL026W, stronger effect = lower value 0.992 | locus YLL041C, strain sdh2, stronger effect = lower value 0.997 | locus YLR027C, strain aat2, stronger effect = lower value 0.984 | locus YLR113W, strain HOG1, stronger effect = lower value 1.04 | locus YLR221C, strain rsa3, stronger effect = lower value 0.989 | locus YLR258W, strain gsy2, stronger effect = lower value 0.998 | locus YLR262C, strain YPT6 (second series), stronger effect = lower value 0.927 | locus YLR320W, strain mms22, stronger effect = lower value 1 | locus YLR342W, strain FKS1, stronger effect = lower value 0.977 | locus YLR357W, strain rsc2, stronger effect = lower value 0.974 | locus YLR370C, strain arc18, stronger effect = lower value 0.984 | locus YLR384C, strain iki3, stronger effect = lower value 0.995 | locus YML120C, strain ndi1, stronger effect = lower value 0.987 | locus YMR058W, strain fet3, stronger effect = lower value 1.02 | locus YMR125W, strain sto1, stronger effect = lower value 0.971 | locus YMR129W, stronger effect = lower value 0.975 | locus YMR205C, strain PFK2, stronger effect = lower value 0.98 | locus YMR231W, strain pep5, stronger effect = lower value 1 | locus YNL071W, strain lat1, stronger effect = lower value 0.998 | locus YNL183C, strain NPR1, stronger effect = lower value 1.01 | locus YNL209W, strain ssb2, stronger effect = lower value 0.967 | locus YNL248C, strain rpa49, stronger effect = lower value 0.989 | locus YNL322C, strain KRE1 (second series), stronger effect = lower value 0.976 | locus YNR049C, strain mso1, stronger effect = lower value 0.992 | locus YOR001W, strain rrp6, stronger effect = lower value 0.999 | locus YOR070C, strain gyp1, stronger effect = lower value 0.997 | locus YOR080W, strain dia2, stronger effect = lower value 0.966 | locus YOR083W, strain WHI5, stronger effect = lower value 0.938 | locus YOR106W, strain vam3, stronger effect = lower value 0.976 | locus YOR231W, strain MKK1, stronger effect = lower value 0.957 | locus YOR265W, strain rbl2, stronger effect = lower value 0.981 | locus YOR270C, strain vph1, stronger effect = lower value 1 | locus YOR290C, strain snf2, stronger effect = lower value 0.995 | locus YPL051W, strain arl3, stronger effect = lower value 0.991 | locus YPL078C, strain atp4, stronger effect = lower value 0.981 | locus YPL106C, strain sse1, stronger effect = lower value 0.976 | locus YPL240C, strain hsp82, stronger effect = lower value 0.974 | locus YPL256C, strain CLN2, stronger effect = lower value 0.953

Source: PubChem BioAssay AID1159580 (chemical genetic matrix, 2015)
